Source: PubChem BioAssay (The Scripps Research Institute Molecular Screening Center)
An excerpt weighted towards active compounds, which were near 2.8% of everything screened.
KLK7 zymogen act = activators of human kallikrein-7 zymogen; P49862; purified proKLK7, EDANS-DABCYL substrate fluorescence; 100% is mature enzyme control, 0% vehicle; activation, % at 7 µM; 370,000 compounds, 0.9% hits;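 active = activation above the mean of all tested compounds plus 3 SD, computed per campaign excluding outliers beyond control limits, cut at about 13% in these data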
Target sequence (P49862 whole entry, looked up): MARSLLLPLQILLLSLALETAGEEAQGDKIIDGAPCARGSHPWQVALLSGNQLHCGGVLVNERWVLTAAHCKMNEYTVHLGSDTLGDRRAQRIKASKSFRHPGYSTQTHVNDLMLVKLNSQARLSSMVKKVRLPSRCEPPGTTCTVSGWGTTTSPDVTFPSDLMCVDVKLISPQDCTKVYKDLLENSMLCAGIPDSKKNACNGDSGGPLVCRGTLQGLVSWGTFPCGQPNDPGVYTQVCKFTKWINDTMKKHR
SMARCA2 act = SMARCA2 function activation, primary screen. AID 652017. MG213 cells, MMTV-luciferase reporter, dexamethasone, overnight. activation, % at 9.1 µM. 370,000 compounds, 1% hits; in the data active = activation above about 7.8%;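 also: 0% = vehicle wells and 100% = reference activator wells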
bovine MsrA act = activates bovine MsrA enzyme; purified bovine MsrA, absorbance read-out; activation, % at 10.6 µM; 360,000 compounds, 0.3% hits; AID 602163; in the data active = activation above about 7.5%;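 also: 0% = vehicle and 100% = reference activator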
MsrA inh = inhibitors of bovine MsrA. inhibition, % at 15.5 µM. purified bovine MsrA, absorbance read-out. 360,000 compounds, 0.75% hits. AID 651718;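 also: 0% = vehicle wells with enzyme and 100% = reference inhibitor wells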
MsrA inh confirm = confirmation of bovine MsrA inhibitors. shares compounds with MsrA inh. purified bovine MsrA, absorbance read-out. inhibition, % at 15.5 µM. 2,300 compounds, 41% hits. AID 651822;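 also: coupled to thioredoxin reductase with NADPH and selenocystamine and DMSO as substrate; 0% = vehicle only and 100% = full effect of reference inhibitor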
An asterisk follows results filed as active; / = not tested or not shown. Rule as the data show it, unless noted: active = inhibition above about 4.5%; inactive = the rest.

SMILES	KLK7 zymogen act	SMARCA2 act	bovine MsrA act	MsrA inh	MsrA inh confirm
COc1cc(-c2nc3ccccn3c2/N=C/c2cc(OC)c(O)cc2Cl)ccc1O	-4	2	-5	4.7*	3
Fc1ccc(/C=C/c2nnc(-c3cccs3)o2)cc1	0	7	-5	5.2*	2
Cc1ccc(/C=C(/C#N)C(=O)NC(C)c2ccccc2)o1 (configuration not stated)	0	-1	-11	3	/
CCCn1c(O)c(N=NC(=O)c2ccco2)c2ccccc21	1	-4	-1	4.7*	5.3*
O=C1CCC/C1=C/Nc1ccc(Cl)cc1	0	-1	-3	6.0*	5
C/C(=N\N=C1\NC(=O)C(CC(=O)Nc2ccc(Cl)cc2)S1)c1ccco1 (configuration not stated)	0	-5	-5	4.8*	4.8*
Cn1c(=O)n(C)c2cc(/C=N/NC(N)=S)ccc21	0	-2	-8	5.5*	4.8*
C=C(C)CSc1nnc(CCNC(=O)OC(C)(C)C)o1	/	/	-13	/	/
NS(=O)(=O)c1cc(C(=O)OCC(=O)Nc2ccc(Cl)cc2[N+](=O)[O-])ccc1Cl	0	-1	-12	0	/
O=c1oc2ccccc2c2c1ccc1ccccc12	-9	1	-2	6.2*	5.0*
CCN(CC)C(=O)C1=C(C)N(CCCN2CCCC2=O)C(=O)C(CC(=O)NC2CCCCC2)C1 (configuration not stated)	0	0	-4	0	/
CC1(C)CC(=O)c2sc(NS(=O)(=O)c3ccc(Cl)cc3)nc2C1	0	-2	-4	4	/
CCCN1C(=O)c2cc(C(=O)Nc3ccc(OC)c(OC)c3)ccc2C1Nc1ccc(OC)c(OC)c1 (configuration not stated)	0	-2	-2	0	/
O=C(Nc1cccc(C(F)(F)F)c1)C1CC(=O)N(Cc2ccco2)C1 (configuration not stated)	1	-3	0	-2	/
CN1C(=O)c2cc(NC(=O)Nc3ccc(F)c(F)c3)ccc2OC[C@H]2O[C@@H](CC(=O)O)CC[C@H]21	0	-6	/	/	/
O=C(N/N=C/CCc1ccccc1)c1ccc(CN2c3cccc4cccc(c34)S2(=O)=O)cc1	-1	-7	-8	1	/
Cc1ccc(Sc2ccc([N+](=O)[O-])cc2[N+](=O)[O-])nc1	1	-4	-2	4.8*	3
CCOc1cc2oc(=O)c3c(c2cc1Cl)CCC3	0	0	-3	1	/
O=C(C[C@H]1C[C@H](C(=O)N2CCOCC2)[C@@]2(CCC3CCCC3)c3[nH]c4ccc(Cl)cc4c3CCN2C1=O)NCCN1CCOCC1	0	-6	0	3	/
O=C(O)CC1NC(=S)N(Cc2ccccc2)C1=O (configuration not stated)	-1	-2	-2	0	/
COc1ccc(/C=C(\CC(=O)O)c2nc3ccccc3o2)cc1	0	1	-5	5.9*	4
N#Cc1ccccc1NC(=O)C1CCCO1 (configuration not stated)	0	-6	-4	1	/
CC(C)Oc1ccccc1OC1(C)CCN(Cc2ccc(OC(F)(F)F)cc2)C1 (configuration not stated)	0	-2	-5	3	/
Cc1nc2c(o1)C(=O)c1ccccc1C2=Nc1ccccc1	0	-6	-2	8.9*	15*
CCCC(=O)NC(C)c1nc2ccccc2[nH]1 (configuration not stated)	0	0	1	0	/
SMILES	KLK7 zymogen act	SMARCA2 act	bovine MsrA act	MsrA inh	MsrA inh confirm
Cc1nn(CCC(N)=S)c2nc(-c3cccs3)cc(C(F)(F)F)c12	10	3	-3	4.8*	4
Cc1ccc(C)c(Nc2nc3ccccc3n3cnnc23)c1	2	2	-3	11*	6.7*
COc1ccc(C2C(C#N)=C(SC)NC3=C2C(=O)CC(C)(C)C3)cc1 (configuration not stated)	1	-2	3	2	/
COC(=O)N1[C@H](C)C=C[C@]1(Cc1ccccc1)C(=O)NCCCNc1ncc(C(F)(F)F)cc1Cl	0	0	-1	37*	37*
C#Cc1cccc(Nc2nc(NCc3ccccc3OC)nc3ccsc23)c1	-4	-9	-2	18*	11*
COc1ccc(Br)cc1CN(C)C(=O)c1ccccc1SCC(=O)N1CCCC1	1	-3	-10	0	/
CC1(C)CC(c2nc(-c3ccc([N+](=O)[O-])cc3)cs2)CCO1 (configuration not stated)	0	-6	-4	4.8*	2
O=C(N/C(=C/c1ccc([N+](=O)[O-])cc1)C(=O)N1CCOCC1)c1ccco1	-1	0	-5	4.9*	4
CC(=O)Nc1ccc(C=NNC(=O)c2ccc(NS(=O)(=O)c3cccs3)cc2)cc1	1	-3	-4	4.8*	7.1*
